Screening data as filed in PubChem BioAssay.
Sampled rows, rich in hits. Any-hit rate of the full collection: about 4%.
Caspase-1 inhib = blocks human caspase-1 allosterically or competitively. Potency, µM (series often up to 57.5 µM), for inactives: top-dose activity change, negative = inhibition, hits mostly inhibitors. hit rate 0.03% among 75,000. Caspase-1 enzyme, Ac-WEHD-AFC fluorogenic rate;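 further: plate controls were vehicle for no effect and no substrate for full effect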
Casp7 inh = blocks human caspase-7 allosterically or competitively; recombinant caspase-7, Ac-DEVD-AFC fluorescence rate; hit rate 0.02% among 75,000; AID 889; P55210; Potency, µM (titrated, usually from 57.5 µM), for inactives: at the top dose activity change, negative = inhibition, usual class: inhibitors; active means well fitted inhibition curve with a large enough effect in the main read-out, with a control signal flat, not every such curve was filed as active; inconclusive means small, poorly fitted or top-dose-only effect, or a change in a side signal; further: % of control where 0% means no effect
TSHR ag = TSH receptor (human) agonism. P16473. HEK293-CNG-TSHR cells (CNG channel as cAMP sensor), membrane potential dye, cAMP. Potency, µM (doses to about 57.1 µM), for inactives: top-dose activation, most hits filed as activators. hit rate 0.48% among 73,000. AID 926; active means well fitted activation curve with a large enough effect in the main read-out, with a control signal flat, not every such curve was filed as active; inconclusive means small, poorly fitted or top-dose-only effect, or a change in a side signal; inactive means no such curve, though single readings can be large or run the other way; % of control where 0% means no effect;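 further: the control signal comes from parental cells without the receptor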
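HEK 293 cells stably expressing TSHR and a modified CNG channel, with CNG-only parental cells as counterscreen, were preloaded 60 min at room temperature with membrane potential dye containing 100 uM RO 20-1724. Compound exposure was 30 min, and depolarization was read as fluorescence at 590 nm.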
HEK293 cAMP ctrl = parental HEK293 cAMP activation (counter-screen) | parental HEK293 CNG cAMP sensor, membrane potential fluorescence | Potency, µM (series often up to 57.1 µM), inactives show top-dose activation, hits mostly activators | hit rate 2.5% among 73,000; further: % of control where 0% means no effect; nearly all actives have a fitted effect of over 55% in size
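Parental HEK 293 cells stably expressing a cAMP-gated CNG channel were loaded with membrane potential dye containing 100 uM RO 20-1724 for 60 min. Compound added for 30 min; depolarization read as fluorescence intensity at 590 nm.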
GBA mod = modulators of human glucocerebrosidase | hit rate 1.1% among 48,000 | purified enzyme, resorufin glucoside fluorescence (screen aimed at inhibitors), 20 min | Potency, µM; in the data active means potency below about 15 µM; inconclusive means mostly about 16 µM to 33 µM;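 further: the screen sought inhibitors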
Target sequence (P04062 whole entry, looked up): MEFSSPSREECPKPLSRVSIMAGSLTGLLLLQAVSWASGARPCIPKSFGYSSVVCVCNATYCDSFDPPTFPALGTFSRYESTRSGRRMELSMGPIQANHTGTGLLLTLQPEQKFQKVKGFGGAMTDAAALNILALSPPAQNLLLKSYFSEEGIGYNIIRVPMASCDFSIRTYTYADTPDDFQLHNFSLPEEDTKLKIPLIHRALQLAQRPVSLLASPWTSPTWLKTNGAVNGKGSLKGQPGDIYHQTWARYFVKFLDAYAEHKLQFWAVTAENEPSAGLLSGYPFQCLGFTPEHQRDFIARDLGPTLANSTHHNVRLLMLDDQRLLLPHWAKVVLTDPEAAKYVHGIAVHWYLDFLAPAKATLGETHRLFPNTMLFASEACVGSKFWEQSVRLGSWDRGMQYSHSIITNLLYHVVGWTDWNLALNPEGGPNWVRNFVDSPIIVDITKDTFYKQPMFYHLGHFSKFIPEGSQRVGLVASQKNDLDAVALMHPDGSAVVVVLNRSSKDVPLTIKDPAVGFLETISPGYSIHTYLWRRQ
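Normal human glucocerebrosidase (0.2 nM final) was assayed with resorufin β-D-glucopyranoside (30 uM final) in 50mM citric acid/KH2PO4, 10mM sodium taurocholate, 0.01% tween-20, pH 5.9. Compounds were titrated; fluorescence (Ex 548, Em 600) read after 20 min at RT.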
Bst PK mod = pyruvate kinase (B. stearothermophilus) modulation; purified pyruvate kinase, luminescence ATP production; ribose 5-phosphate activator present at AC10; Potency, µM; hit rate 1.2% among 51,000; AID 361; in the data active means potency below about 11 µM; inconclusive means mostly about 12 µM to 25 µM;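 the screen sought inhibitors and activators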;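 further: scaled between full activation by ribose 5 phosphate and full inhibition by luteolin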
Starred values were filed as active, the others as inactive; [ ] = remark or other dose. Unless noted, the call rests on the fitted dose curve; in most records, active means well fitted curve in the direction sought with a large enough effect; inconclusive means small, poorly fitted or top-dose-only effect, or another doubt; inactive means no such curve, though single readings can be large; an effect the other way counts as inactive or inconclusive. Potency means the concentration at half of the fitted maximal effect.

For COc1ccc(S(=O)(=O)N2CCCCCC2)cc1C(=O)OCc1c(C)noc1C the results were Caspase-1 inhib 0%, Casp7 inh -2%, TSHR ag 11%, HEK293 cAMP ctrl 5%, GBA mod >77 and Bst PK mod >57.
Cc1cc(N2CCCc3ccccc32)n2ncnc2n1 was read as Caspase-1 inhib 3%, Casp7 inh 0%, TSHR ag 16% and HEK293 cAMP ctrl 13%.
Screening CCCC12CN3CC(C)(CN(C1)C3c1ccc(OC(C)C)cc1)C2=O (stereo unspecified) returned Caspase-1 inhib 0%, Casp7 inh -2%, TSHR ag 21%, HEK293 cAMP ctrl 11%, GBA mod 2* and Bst PK mod >57.
COc1ccc(C(=O)N2CCC[C@@]3(CCN(Cc4ccccc4OC)C3)C2)cc1 was read as Caspase-1 inhib 1%, Casp7 inh 0%, TSHR ag inconclusive and HEK293 cAMP ctrl 16µM*.
For Oc1ccccc1Nc1nc(NCC2CCCO2)c2ccccc2n1 (stereo unspecified) the results were Caspase-1 inhib -2%, Casp7 inh 1%, TSHR ag -34%, HEK293 cAMP ctrl -28% and GBA mod 0.43*.
Screening CCN(CC)S(=O)(=O)c1cccc(-c2nnc(SCc3ncc(-c4ccccc4)o3)n2C)c1 returned Caspase-1 inhib -1%, Casp7 inh -2%, TSHR ag inconclusive, HEK293 cAMP ctrl inconclusive, GBA mod >77 and Bst PK mod >57.
Screening COc1ccc(C(c2nnnn2CC2CCCO2)N2CCN(c3cccc(C)c3C)CC2)cc1 (stereo unspecified) returned Caspase-1 inhib -2%, Casp7 inh -2%, TSHR ag inconclusive, HEK293 cAMP ctrl 7.9µM* and Bst PK mod >57.
For CCCCCCCCCCCCCCC1CO1 (stereo unspecified) the results were Caspase-1 inhib -3%, Casp7 inh -1%, TSHR ag 2% and HEK293 cAMP ctrl 22%.
NS(=O)(=O)c1ccc(CCNC(=O)NC2(C(F)(F)F)Oc3ccccc3O2)cc1 was read as Caspase-1 inhib 0%, Casp7 inh 1%, TSHR ag -4%, HEK293 cAMP ctrl 7%, GBA mod 14* and Bst PK mod >57.
Cc1ccc2c(Cl)cc(Cl)c(OCc3c(C)noc3C)c2n1 was read as Caspase-1 inhib 1%, Casp7 inh 7%, TSHR ag inconclusive, HEK293 cAMP ctrl 16µM*, GBA mod >77 and Bst PK mod >57.
`O=C(O)c1nc(-c2ccccc2)[nH]c1C(=O)O` gave Caspase-1 inhib inconclusive, Casp7 inh 0%[11.5 µM], TSHR ag -2%[11.4 µM] and HEK293 cAMP ctrl 5%[11.4 µM].
`Cc1noc(C)c1-c1cc(NCc2cccs2)ncn1` gave Caspase-1 inhib -4%, Casp7 inh -3%, TSHR ag inconclusive and HEK293 cAMP ctrl inconclusive.
COC(=O)[C@H](N)Cc1ccc(Cl)cc1 was read as Caspase-1 inhib 1%, Casp7 inh 0%, TSHR ag 7% and HEK293 cAMP ctrl 14%.
Screening O=C(Nc1ccc2nc(-c3ccco3)[nH]c2c1)c1cccs1 returned Caspase-1 inhib -17%, Casp7 inh inconclusive, TSHR ag 12%, HEK293 cAMP ctrl 7%, GBA mod >77 and Bst PK mod 10*.
Screening CCn1c(=N)n(CCOc2ccc(OC)cc2)c2ccccc21 returned Caspase-1 inhib 0%, Casp7 inh 2%, TSHR ag 8%, HEK293 cAMP ctrl 15%, GBA mod 6.9* and Bst PK mod >57.
For Cc1cc2ccccc2c[n+]1CC(O)C[n+]1cc2ccccc2cc1C the results were Caspase-1 inhib -2%[11.5 µM], Casp7 inh 1%[11.5 µM], TSHR ag -8%[11.4 µM] and HEK293 cAMP ctrl 5%[11.4 µM].
Screening O=C1Nc2ccccc2[C@]1(O)Cc1ccccn1 returned Caspase-1 inhib 0%[11.5 µM], Casp7 inh 2%[11.5 µM], TSHR ag -3%[11.4 µM] and HEK293 cAMP ctrl -3%[11.4 µM].
For CCCCC(c1nnnn1C1CCCC1)N1CCN(C2CCCCC2)CC1 (stereo unspecified) the results were Caspase-1 inhib -1%, Casp7 inh 1%, TSHR ag inconclusive, HEK293 cAMP ctrl 2.5µM*, GBA mod >77 and Bst PK mod >57.
For COc1ccc(OCC(O)Cn2c(=N)n(Cc3ccccc3)c3ccccc32)cc1 (stereo unspecified) the results were Caspase-1 inhib 2%, Casp7 inh 1%, TSHR ag inconclusive, HEK293 cAMP ctrl -39%, GBA mod 14* and Bst PK mod >57.
`Cc1nn2c(-c3ccccc3)nnc2c2ccccc12` gave Caspase-1 inhib 1%, Casp7 inh -2%, TSHR ag inconclusive, HEK293 cAMP ctrl inconclusive, GBA mod >77 and Bst PK mod inactive.
For Cc1cc(C)c2nc(-c3ccccn3)cc(C(=O)NCc3ccco3)c2c1 the results were Caspase-1 inhib -2%, Casp7 inh -9%, TSHR ag inconclusive, HEK293 cAMP ctrl 25µM*, GBA mod >77 and Bst PK mod >57.
Cc1ccc(-n2ncc3c(=O)[nH]c(SCC(=O)N4CCCc5ccccc54)nc32)cc1 was read as Caspase-1 inhib -1%, Casp7 inh 1%, TSHR ag inconclusive, HEK293 cAMP ctrl 40µM* and Bst PK mod >57.
CCC[C@@H]1C[C@@]1(CCC)C(NC(=O)c1cccs1)c1ccc(Cl)cc1 (stereo partly specified) was read as Caspase-1 inhib 1%, Casp7 inh 0%, TSHR ag inconclusive and HEK293 cAMP ctrl inconclusive.
CSc1nnc2c3cc(C)ccc3n(Cc3ccccc3)c2n1 was read as Caspase-1 inhib -3%, Casp7 inh -3%, TSHR ag inconclusive, HEK293 cAMP ctrl 16µM*, GBA mod >77 and Bst PK mod >57.
For CCCCNc1nc(C)nc2c1nc(-c1ccccc1)n2CCN1CCCC1 the results were Caspase-1 inhib 1%, Casp7 inh 1%, TSHR ag inconclusive and HEK293 cAMP ctrl inconclusive.
COc1ccccc1N1CCN(c2nc(C)nc3c2oc2ccccc23)CC1 was read as Caspase-1 inhib -6%, Casp7 inh -3%, TSHR ag inconclusive, HEK293 cAMP ctrl 25µM*, GBA mod >77 and Bst PK mod >57.
O=C(O)C(Cl)(c1ccccc1)c1ccccc1 was read as Caspase-1 inhib -2%[11.5 µM], Casp7 inh -6%[11.5 µM], TSHR ag -1%[11.4 µM] and HEK293 cAMP ctrl 25%[11.4 µM].
`Cc1cc(NC(=O)COC(=O)c2ccc(S(=O)(=O)N3CCCc4ccccc43)cc2)no1` gave Caspase-1 inhib -1%, Casp7 inh -1%, TSHR ag 16µM*, HEK293 cAMP ctrl 17% and Bst PK mod >57.
`O=C(c1cc(-c2ccc(Cl)cc2Cl)on1)N1CCOCC1` gave Caspase-1 inhib -1%, Casp7 inh -2%, TSHR ag -10%, HEK293 cAMP ctrl 4%, GBA mod >77 and Bst PK mod 6.3*.
